The whole screen tested about 220,000 compounds, of which about 16,000 (7.3%) were called active. Inconclusive results (about 25%) are left out. Many of the other results were omitted from the sample, so actives are more common in it than they were. A number with no mark means an inactive call. Calls follow the shape of the dose curve; as a rule, active = well fitted inhibition curve with a large enough effect (not every such curve was filed as active); inconclusive = small, poorly fitted or top-dose-only effect, or another doubt; inactive = no such curve, though single readings can be large or run the other way.
The molecules below were run against Aldehyde dehydrogenase 1A1 (Homo sapiens) (UniProt P00352) (assay: qHTS Assay for Inhibitors of Aldehyde Dehydrogenase 1 (ALDH1A1)). Conditions: Purified ALDH1A1, NADH fluorescence, propionaldehyde substrate; series mostly up to 75.3 µM; activity, negative = inhibition: at the top concentration.
Aldehyde dehydrogenase 1A1 (Homo sapiens), sequence (P00352 whole entry, looked up): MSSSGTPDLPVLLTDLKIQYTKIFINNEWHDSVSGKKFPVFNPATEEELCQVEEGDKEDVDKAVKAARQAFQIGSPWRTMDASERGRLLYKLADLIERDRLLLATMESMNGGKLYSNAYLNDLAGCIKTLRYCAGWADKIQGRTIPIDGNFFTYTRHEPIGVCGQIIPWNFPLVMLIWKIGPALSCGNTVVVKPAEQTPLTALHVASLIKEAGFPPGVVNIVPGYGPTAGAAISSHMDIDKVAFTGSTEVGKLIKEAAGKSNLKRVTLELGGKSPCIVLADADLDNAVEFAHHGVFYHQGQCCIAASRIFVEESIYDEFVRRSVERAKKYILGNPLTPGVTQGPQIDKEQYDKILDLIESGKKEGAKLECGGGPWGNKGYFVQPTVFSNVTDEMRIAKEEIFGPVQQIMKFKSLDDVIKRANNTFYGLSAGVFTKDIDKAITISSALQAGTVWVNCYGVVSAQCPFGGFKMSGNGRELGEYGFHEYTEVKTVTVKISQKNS

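For activity, negative = inhibition in this document: plate controls were no enzyme wells and a reference inhibitor.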
Potency is read from the fitted curve at half-maximal effect.

Q: How did the “activity, negative = inhibition” value turn out when `O=C(/C=N/O)Nc1ccccc1` was run?
A: 10.4%

Q: Which “activity, negative = inhibition” value does the source give for `CCOc1cc(C2C(C(=O)OC(C)C)=C(C)NC3=C2C(=O)CCC3)cc([N+](=O)[O-])c1O` (stereo unspecified) here?
A: -0.788%

Q: For `O=C(CN1CCN(C/C=C/c2ccccc2)CC1)Nc1ccc(F)cc1F`, which “activity, negative = inhibition” value is on record?
A: 9.94%

Q: For `CCCCn1c(=O)c(C(C)=O)c(O)c2ccccc21`, which “activity, negative = inhibition” value is on record?
A: 3.26%

Q: `NNC(=O)C1CC(O)CN1S(=O)(=O)c1ccc(Cl)cc1` (stereo unspecified) was tested. Which “activity, negative = inhibition” value did it give?
A: 4.39%

Q: For `Cc1cccc(OCC(=O)Nc2ccccc2F)c1`, which “activity, negative = inhibition” value is on record?
A: -11%

Q: How did the “activity, negative = inhibition” value turn out when `c1ccc2c(CSCc3nc4ccccc4[nH]3)cccc2c1` was run?
A: 10.2%

Q: For `Cc1cc(C)nc(NC(=O)/C=C/c2ccc(Cl)cc2)n1`, which “activity, negative = inhibition” value is on record?
A: -2.35%

Q: How did the Potency turn out when `CCCc1nc2c([nH]1)C(c1cccnc1)C(C#N)=C(N)O2` (stereo unspecified) was run?
A: 7.94 µM (active)

Q: Which “activity, negative = inhibition” value does the source give for `CN(CC(=O)N1CCN(c2ccccc2)CC1)S(=O)(=O)c1cccs1` here?
A: 7.8%

Q: With `C=C(C(C)=O)C(O)c1ccc([N+](=O)[O-])cc1` (stereo unspecified) as the molecule, how does the “activity, negative = inhibition” value read?
A: -8.28%

Q: How did the “activity, negative = inhibition” value turn out when `COc1ccc(C(=O)Nc2cccnc2)cc1C(=O)Nc1cccnc1` was run?
A: 8.94%

Q: With `Cc1c(CCO)sc[n+]1CC(=O)OC12CC3CC(CC(C3)C1)C2` as the molecule, how does the “activity, negative = inhibition” value read?
A: 5.18%

Q: `c1ccc2cc(OCCN3CCCC3)ccc2c1` was tested. Which “activity, negative = inhibition” value did it give?
A: 0.624%

Q: How did the Potency turn out when `Cc1ccc(S(=O)(=O)N2CCC(C(=O)OCC(=O)N3CC(=O)Nc4ccccc43)CC2)cc1` was run?
A: 12.6 µM (active)

Q: With `CN(C)c1ccc(/C=C/C(=O)c2ccc(C(C)(C)C)cc2)cc1[N+](=O)[O-]` as the molecule, how does the “activity, negative = inhibition” value read?
A: -0.256%

Q: For `CCc1nnc(NS(=O)(=O)c2ccc(NC(=S)NC(=O)c3cccs3)cc2)s1`, which Potency is on record?
A: 25.1 µM (active)

Q: Which “activity, negative = inhibition” value does the source give for `CNC(=S)N1CCN(c2ccccn2)CC1` here?
A: 3.36%

Q: `CCC1(C)Cc2c(sc3nc(SC)[nH]c(=O)c23)CO1` (stereo unspecified) was tested. Which “activity, negative = inhibition” value did it give?
A: 0.569%

Q: For `CN1CCN(S(=O)(=O)c2ccc(NC(=O)C3CCCO3)cc2)CC1` (stereo unspecified), which “activity, negative = inhibition” value is on record?
A: -9.73%

Q: `CCOc1ccc(-n2c(SCC(=O)NC3CCS(=O)(=O)C3)nnc2-c2cccnc2)cc1` (stereo unspecified) was tested. Which “activity, negative = inhibition” value did it give?
A: -0.699%

Q: Which “activity, negative = inhibition” value does the source give for `O=C(Nc1ccc(C(=O)O)cc1)/C(=C/c1ccc([N+](=O)[O-])cc1)NC(=O)c1ccccc1` here?
A: 3.09%

Q: Which Potency does the source give for `CCOC(=O)c1ccc(N2C(=O)CC(N3CC(C)OC(C)C3)C2=O)cc1` (stereo unspecified) here?
A: 7.94 µM (active)

Q: For `CCOC(=O)c1c(NC(=O)CCl)sc(C(=O)N(CC)CC)c1C`, which Potency is on record?
A: 10 µM (active)

Q: Which Potency does the source give for `CCOC(=O)N1CC=C2C(C#N)=C(N)C(C#N)(C#N)[C@H](c3cccs3)[C@H]2C1` here?
A: 20 µM (active)

Q: For `CC(C)CNC(=O)/C=C/C(=O)O`, which “activity, negative = inhibition” value is on record?
A: 0.351%

Q: For `O=C(CCCc1ccccc1)NCc1ccccc1`, which “activity, negative = inhibition” value is on record?
A: -5.53%

Q: With `O=C(O)/C=C/c1ccc(OCCCF)cc1` as the molecule, how does the “activity, negative = inhibition” value read?
A: -4.97%

Q: `CCn1c(SCC(=O)Nc2ccc3c(c2)OCCO3)nc2c(c1=O)SC(C)C2` (stereo unspecified) was tested. Which “activity, negative = inhibition” value did it give?
A: 0.288%

Q: For `COc1cccc(NC(=O)CN(C)S(=O)(=O)c2ccc(C)cc2)c1`, which “activity, negative = inhibition” value is on record?
A: -2.08%

Q: Which “activity, negative = inhibition” value does the source give for `Cc1ccc2c(c1)C1CN(C)CCC1N2C(=S)Nc1ccc(Cl)cc1Cl` (stereo unspecified) here?
A: -11.2%

Q: With `O=C(CCS(=O)(=O)c1ccccc1Cl)Nc1ccc(S(=O)(=O)Nc2ncccn2)cc1` as the molecule, how does the “activity, negative = inhibition” value read?
A: 9.04%

Q: `CC1(C)C(C=C(Cl)Cl)C1C(=O)N(Cc1ccc(Cl)cc1)C1CCS(=O)(=O)C1` (stereo unspecified) was tested. Which “activity, negative = inhibition” value did it give?
A: -1.61%

Q: With `CC(C)(C)n1nnnc1C(c1ccc(F)cc1)N1CCN(Cc2ccc3c(c2)OCO3)CC1` (stereo unspecified) as the molecule, how does the “activity, negative = inhibition” value read?
A: -1.16%

Q: Which Potency does the source give for `COc1ccc(N2CCN(Cc3ccc(Br)s3)CC2)cc1` here?
A: 25.1 µM (active)

Q: For `Cc1nc2ccccc2n1CC(=O)N/N=C/c1cccnc1`, which “activity, negative = inhibition” value is on record?
A: 7.97%

Q: `C#CCN1C(=O)C(O)(CC(=O)c2cc(OC)ccc2OC)c2ccccc21` (stereo unspecified) was tested. Which Potency did it give?
A: 3.55 µM (active)

Q: For `CC(=O)OC1C([N+]2(C)CCCCC2)C[C@H]2C3CC[C@H]4C[C@H](OC(C)=O)C([N+]5(C)CCCCC5)CC4(C)C3CCC12C` (stereo partly specified), which “activity, negative = inhibition” value is on record?
A: -0.578%

Q: For `O=C(CNC(=O)COc1ccccc1)NCCc1ccccn1`, which “activity, negative = inhibition” value is on record?
A: 5.5%

Q: With `Cc1cc(C)c2c(-n3cccc3)c(NC(=O)OCc3ccccc3)sc2n1` as the molecule, how does the “activity, negative = inhibition” value read?
A: 5.3%

Q: With `CC1(C)O[C@@H]2C[C@@H]3[C@H]4C[C@@H](F)C5=CC(=O)C=C[C@]5(C)[C@@]4(F)[C@@H](O)C[C@]3(C)[C@]2(C(=O)CO)O1` as the molecule, how does the “activity, negative = inhibition” value read?
A: 12.1%

Q: How did the “activity, negative = inhibition” value turn out when `Cc1noc(C)c1COc1cccc(C(=O)Nc2cccnc2)c1` was run?
A: 12.2%

Q: For `Cc1ccc(S(=O)(=O)N(C)C)cc1NC(=O)/C=C/c1cccs1`, which Potency is on record?
A: 0.447 µM (active)

Q: Which “activity, negative = inhibition” value does the source give for `O=C(N1CCCC1)C12CC3CC(C1)CC(C(=O)N1CCCC1)(C3)C2` here?
A: -2.48%

Q: With `COc1ccc(OCC(=O)NNC(=O)c2cccc(C)c2)cc1` as the molecule, how does the “activity, negative = inhibition” value read?
A: -4.62%

Q: For `COc1cc(OC)c(-n2c(C)cc(C=O)c2C)cc1Cl`, which Potency is on record?
A: 7.08 µM (active)

— PubChem BioAssay AID1030 (National Center for Advancing Translational Sciences (NCATS), 2008)
